Experimental findings from PubChem BioAssay AID602410 (Johns Hopkins Ion Channel Center, 2012) are described below.

Among all 340,000 compounds or so, about 2,800 (0.82%) were called active.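 Rule for the calls: active = B-score under library mean minus 4 SD, starting fluorescence ratio at most library mean plus 5 SD; inactive = the rest.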 The full list was thinned out, with actives kept by preference.

Chain of Potassium channel subfamily K member 3 (Homo sapiens) (O14649 whole entry, looked up): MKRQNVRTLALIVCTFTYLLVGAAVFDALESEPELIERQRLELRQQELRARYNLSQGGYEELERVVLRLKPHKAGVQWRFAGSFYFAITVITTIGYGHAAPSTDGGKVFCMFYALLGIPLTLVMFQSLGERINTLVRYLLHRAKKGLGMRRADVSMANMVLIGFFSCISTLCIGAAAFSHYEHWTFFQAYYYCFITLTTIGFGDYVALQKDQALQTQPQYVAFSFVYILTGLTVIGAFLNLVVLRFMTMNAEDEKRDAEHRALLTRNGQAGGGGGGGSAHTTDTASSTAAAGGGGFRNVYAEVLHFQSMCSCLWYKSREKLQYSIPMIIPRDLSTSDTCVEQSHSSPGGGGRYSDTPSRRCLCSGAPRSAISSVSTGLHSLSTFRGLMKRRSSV

The assay concerns the target Potassium channel subfamily K member 3 (Homo sapiens) (UniProt O14649). Description: blockers of TASK1 two-pore potassium channel – CHO cells, FluxOR thallium flux, B-score, primary screen (AID 602410).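 For B-score: more negative B-score means stronger inhibition of thallium flux through KCNK3.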 The note with it: CHO-KCNK3 thallium flux, FluxOR fluorescence, at 10 µM; active compounds read low.
In the case of `Cn1c(=O)c2sccc2n(Cc2ccc(Br)cc2)c1=O`, the B-score result was “inactive”.

As to `Cc1cc(C)c2cc(CN(Cc3nnnn3Cc3ccc(F)cc3)C3CCCC3)c(=O)[nH]c2c1`, the B-score result was “inactive”. Next, `CC(C)(C)C(=O)Nc1c(Br)c(C2CC2)nn1-c1ccccc1`: “inactive”; `COC(=O)[C@@H]1CC(O)CN1C(=O)C12CC3CC(CC(C3)C1)C2` (stereo partly drawn): “inactive”; `Cc1cc(OCCCN2CCN(Cc3ccccc3)CC2)ccc1[N+](=O)[O-]`: “inactive”. Take `COc1cc(C(=O)CCc2ccc3c(c2)OCO3)cc(OC)c1OC`: the B-score entry was “inactive”. `CCCCCc1nnc(NC(=O)c2ccc(=O)n(C)n2)s1`: the B-score entry was “inactive”.

As for `C=CCN1CN(S(=O)(=O)c2ccc(OC)cc2)c2nc3ccccc3nc21`, the B-score result is “inactive”. As to `CCn1c(SCC(=O)NC2CCCC2)nnc1-c1ccoc1C`, the B-score result was “inactive”. On to `Cc1ccc(C(=O)N/N=C\c2cc(Br)c(Br)o2)cn1`, for which the B-score result was “inactive”. As for `CC(C)(C)N1CC(c2nc3ccccc3n2Cc2ccc(F)cc2)CC1=O` (stereo not drawn), the B-score result was “inactive”. On to `O=C(NCCCO)c1cc2c([nH]c3ccccc32)c(-c2ccc(F)cc2)n1`, for which the B-score result is “inactive”. `O=C(NCCCN1CCOCC1)c1cc2c(s1)CCC2`: the B-score result is “inactive”. On to `CC(Oc1ccccc1[N+](=O)[O-])C(=O)N/N=C/c1ccoc1` (stereo not drawn), for which the B-score result was “inactive”. With `Cc1ccc(NC(=O)c2cc([N+](=O)[O-])ccc2Cl)c(O)c1`, the B-score is -10.1 (active).

For `Cc1ccccc1NC(=O)Nc1ccccc1N1CCCCC1`, the B-score entry is “inactive”.

Take `COc1ccc(Nc2ncnc3sc(-c4ccccc4)cc23)c(OC)c1`: the B-score was -12 (active).

`CN1CCN(CCC(=O)N/N=C/C=C2\N(C)c3ccccc3C2(C)C)CC1`: the B-score result is “inactive”. Next, `O=C(NCCCN1CCOCC1)c1ccc2c(c1)N(Cc1cccc(F)c1)C(=O)c1ccccc1S2`: “inactive”; `c1ccc2c(NCC3CCCO3)nc(-c3ccncc3)nc2c1` (stereo not drawn): “inactive”; `O=C(CC1NCCNC1=O)Nc1ccc(Oc2ccccc2)cc1` (stereo not drawn): “inactive”. Take `CC1CCCN(CC(=O)Nc2cc(Cl)ccc2Oc2ccccc2)C1` (stereo not drawn): the B-score was -11.4 (active). Next, `CCC(C)(C)NC(=O)C(c1ccc(O)cc1)N(Cc1ccco1)C(=O)CCC(=O)Nc1ccccn1` (stereo not drawn): “inactive”. Take `O=C(COc1ccccc1F)Nc1nc(-c2ccccn2)cs1`: the B-score result is “inactive”. `COc1ccc(CN(C)C(C)C(=O)NC2CCCc3ccccc32)cc1` (stereo not drawn): the B-score result is “inactive”. On to `COc1ccc(OC)c(NC(=O)c2sc3nc(C)cc(C)c3c2N)c1`, for which the B-score entry is “inactive”.

On to `O=C(c1c(F)cccc1Cl)N1CCN(S(=O)(=O)c2ccc3c(c2)OCCCO3)CC1`, for which the B-score entry was “inactive”. The entry for `Cc1ccc(S(=O)(=O)N2C[C@@H]3CCCC[C@@H]3[C@@H](C)[C@H]2c2cn(Cc3ccccc3)c3ccc(F)cc23)cc1` is “inactive”; for `Cn1ccnc1-c1nnn(-c2ccc(F)cc2)n1` it is “inactive”; for `FC(F)(F)c1cc(-c2ccco2)nc(NCc2ccc(Cl)cc2)n1` it is -8.85 (active).

Regarding `CCN1CCN(c2c(Cl)cccc2NC(=O)c2ccc(Br)o2)CC1`, the B-score result is “inactive”. In the case of `CCOc1ccc2oc(C(=O)N(CC)CC(=O)Nc3ccc(NC(C)=O)cc3)c(C)c2c1`, the B-score result is “inactive”. The figure for `CCCCC(=O)Nc1ccccc1N1CCN(c2ccc(F)cc2)CC1` is -9.06 (active); for `C/C(=N/NC(=O)c1ccc(Br)o1)c1ccc(C)o1` it is “inactive”. Consider `O=C(Nc1cccnc1)c1cc([N+](=O)[O-])ccc1Cl`, for which the B-score result is “inactive”. Consider `Cc1cccc(C(=O)Nc2ccccc2N2CCN(c3ccc(F)cc3)CC2)c1`, for which the B-score is -12.2 (active). Turning to `CCCCCC(O)c1cccc(OCc2ccc3ccccc3n2)c1` (stereo not drawn), the B-score was -9.81 (active). For the compound `O=[N+]([O-])c1ccc(N/N=C2/CCCCC2c2ccccn2)c([N+](=O)[O-])c1` (stereo not drawn), the B-score entry was “inactive”. In the case of `CCC(C)(C)NC(=O)c1cc([N+](=O)[O-])ccc1N1CCCCC1`, the B-score entry is “inactive”. With `Cc1cc(C)c(S(=O)(=O)c2ccccc2)c(OC(=O)c2c(F)cccc2Cl)n1`, the B-score was -14.3 (active). Take `Cc1ccc(CN(C)Cc2cc(=O)oc3cc(C)c(Cl)cc23)cc1`: the B-score entry was “inactive”. Consider `Cc1c(C(=O)NCC2CCCO2)sc2nc(-c3ccccc3)cn12` (stereo not drawn), for which the B-score result was “inactive”. For `COc1ccc(F)cc1C(=O)C1CCCN(C(=O)CCc2ccccn2)C1` (stereo not drawn), the B-score result is “inactive”. `COc1nc(NCc2ccc(Cl)cc2)nc(OC)n1`: the B-score result is “inactive”. For the compound `COC(=O)c1c(NC(=O)c2ccccc2F)sc2c1C(C(=O)OC)CC2` (stereo not drawn), the B-score entry was “inactive”. Consider `O=C(OCN1C(=O)c2ccccc2C1=O)/C(=C\c1ccco1)NC(=O)c1ccccc1`, for which the B-score result is “inactive”. Consider `c1ccc(CN=C2Nc3ccccc3CS2)nc1`, for which the B-score result was “inactive”. As to `CC(Sc1nnc(CNC(=O)c2ccccc2F)n1C)C(=O)Nc1nccs1` (stereo not drawn), the B-score result is “inactive”. Next, `CC(C)n1c(COc2ccccc2)nc2ccccc21`: “inactive”; `Cc1ccc(C(=O)N/C(=C\c2cn(S(=O)(=O)N(C)C)c3ccccc23)C(=O)N2CCCC2)cc1`: “inactive”. For `Oc1ccc(/C=N/Nc2nc(-c3ccccc3F)nc3ccccc23)c(O)c1`, the B-score was -11 (active). The figure for `COc1ccc(Cl)cc1NC(=O)C(C)N1CCc2ccccc21` (stereo not drawn) is -8.75 (active); for `CCc1cc(-c2n[nH]c(=S)n2CC(C)C)cs1` it is “inactive”; for `CC(C)c1ccc(OCC(O)Cn2cnc3ccccc32)cc1` (stereo not drawn) it is “inactive”. On to `COC(=O)c1cc(NC2c3ccccc3C(=O)N2c2ccc(Cl)cn2)cc(C(=O)OC)c1` (stereo not drawn), for which the B-score is -10.8 (active). The entry for `Cc1csc2nc(O)c(C(=O)NCCN3CCOCC3)c(=O)n12` is “inactive”; for `O=C(O)/C=C\C(=O)Nc1ccc(OCc2ccccc2)cc1` it is “inactive”; for `Cc1cc([N+](=O)[O-])ccc1NC1CCCC1` it is “inactive”. Next, `COc1cc(C(=O)Nc2oc(-c3ccccc3)c(-c3ccccc3)c2C#N)cc(OC)c1OC`: -10.4 (active); `COc1ccc(-c2nc(CN3CCN(c4ncccn4)CC3)c(C)o2)cc1C`: “inactive”; `COc1ccc(Cl)cc1NC(=O)NCC1CCN(Cc2ccccc2F)CC1`: “inactive”.

`COc1cccc(NC(=O)C(Sc2nc3ccccc3c(=O)n2CC(C)C)c2ccccc2)c1` (stereo not drawn): the B-score result was “inactive”. Next, `Fc1ccc(Cn2nnnc2C(c2cccs2)N2CCCCCC2)cc1` (stereo not drawn): “inactive”. Next, `COc1ccc([N+](=O)[O-])cc1-c1nc2ccccc2nc1-c1ccccc1`: -12 (active); `CN(c1ccccc1)S(=O)(=O)c1cccc(NC(=O)Cc2c(F)cccc2Cl)c1`: “inactive”. Regarding `O=C1C(Cl)=C(Oc2ccccc2)C(=O)c2ccccc21`, the B-score result was “inactive”. As to `COc1ccccc1N1CCC(N2CCN(CC(C)(C)C)C(CCO)C2)CC1` (stereo not drawn), the B-score entry was “inactive”. For `CCOC(=O)Cc1csc(NC(=O)CSc2nnc(-c3cccnc3)n2Cc2ccco2)n1`, the B-score entry is “inactive”.
